In all, about 5,500 compounds went through this assay and about 2,000 (36%) were called active. Inconclusive results (about 18%) are left out. Cut-off read from the data, not from the text of the source: active = normalized growth mostly below about 0.91 (no sharp cut-off); inconclusive = no clear call, values can overlap the other calls; inactive = mostly above about 0.92. Some of the results follow.
Assay: chemical genetic growth profiling, strain panel (AID 1159580);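 note: tested at 20 µM; growth read once vehicle control cultures reached saturation at 30 °C; 1 = growth at the plate median or of vehicle wells; lower values mean less growth of the strain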
Details: growth OD

Measured: normalized growth

CC(=O)Oc1c(C)cccc1C(=O)O
inactive: S. cerevisiae deletion strains, locus YJR043C, strain POL32, stronger effect = lower value 1 | S. cerevisiae deletion strains, locus YJR075W, strain HOC1, stronger effect = lower value 1.01 | S. cerevisiae deletion strains, locus YKL009W, strain mrt4, stronger effect = lower value 0.975 | S. cerevisiae deletion strains, locus YKL068W, stronger effect = lower value 0.995 | S. cerevisiae deletion strains, locus YKL085W, strain MDH1 (second series), stronger effect = lower value 1 | S. cerevisiae deletion strains, locus YKL085W, strain MDH1, stronger effect = lower value 1 | S. cerevisiae deletion strains, locus YKL160W, strain elf1, stronger effect = lower value 0.994 | S. cerevisiae deletion strains, locus YKL190W, strain CNB1, stronger effect = lower value 1.01 | S. cerevisiae deletion strains, locus YKR001C, strain vps1, stronger effect = lower value 1.02 | S. cerevisiae deletion strains, locus YKR026C, strain gcn3, stronger effect = lower value 0.986 | S. cerevisiae deletion strains, locus YKR091W, strain srl3, stronger effect = lower value 1.02 | S. cerevisiae deletion strains, locus YLL001W, strain dnm1, stronger effect = lower value 0.986 | S. cerevisiae deletion strains, locus YLL026W, stronger effect = lower value 1.01 | S. cerevisiae deletion strains, locus YLL041C, strain sdh2, stronger effect = lower value 0.991 | S. cerevisiae deletion strains, locus YLR027C, strain aat2, stronger effect = lower value 0.989 | S. cerevisiae deletion strains, locus YLR039C, strain RIC1, stronger effect = lower value 1 | S. cerevisiae deletion strains, locus YLR058C, strain SHM2, stronger effect = lower value 1.01 | S. cerevisiae deletion strains, locus YLR102C, strain apc9, stronger effect = lower value 1.01 | S. cerevisiae deletion strains, locus YLR221C, strain rsa3, stronger effect = lower value 1.02 | S. cerevisiae deletion strains, locus YLR258W, strain gsy2, stronger effect = lower value 0.999 | S. cerevisiae deletion strains, locus YLR262C, strain YPT6 (second series), stronger effect = lower value 1.03 | S. cerevisiae deletion strains, locus YLR262C, strain YPT6, stronger effect = lower value 1.05 | S. cerevisiae deletion strains, locus YLR268W, strain sec22, stronger effect = lower value 1.01 | S. cerevisiae deletion strains, locus YLR320W, strain mms22, stronger effect = lower value 1.03 | S. cerevisiae deletion strains, locus YLR330W, strain CHS5, stronger effect = lower value 1 | S. cerevisiae deletion strains, locus YLR342W, strain FKS1 (second series), stronger effect = lower value 1.02 | S. cerevisiae deletion strains, locus YLR342W, strain FKS1, stronger effect = lower value 1 | S. cerevisiae deletion strains, locus YLR357W, strain rsc2, stronger effect = lower value 1.04 | S. cerevisiae deletion strains, locus YLR370C, strain arc18, stronger effect = lower value 0.992 | S. cerevisiae deletion strains, locus YLR371W, strain rom2, stronger effect = lower value 1.01 | S. cerevisiae deletion strains, locus YLR384C, strain iki3, stronger effect = lower value 1.01 | S. cerevisiae deletion strains, locus YLR418C, strain cdc73, stronger effect = lower value 1.03 | S. cerevisiae deletion strains, locus YML016C, strain PPZ1, stronger effect = lower value 1.02 | S. cerevisiae deletion strains, locus YML032C, strain rad52, stronger effect = lower value 1.02 | S. cerevisiae deletion strains, locus YML120C, strain ndi1, stronger effect = lower value 1.02 | S. cerevisiae deletion strains, locus YML124C, strain tub3, stronger effect = lower value 1.01 | S. cerevisiae deletion strains, locus YMR058W, strain fet3, stronger effect = lower value 1.02 | S. cerevisiae deletion strains, locus YMR078C, strain ctf18, stronger effect = lower value 1.02 | S. cerevisiae deletion strains, locus YMR125W, strain sto1, stronger effect = lower value 1 | S. cerevisiae deletion strains, locus YMR129W, stronger effect = lower value 1.02 | S. cerevisiae deletion strains, locus YMR205C, strain PFK2, stronger effect = lower value 0.986 | S. cerevisiae deletion strains, locus YMR223W, strain ubp8, stronger effect = lower value 1.01 | S. cerevisiae deletion strains, locus YMR231W, strain pep5, stronger effect = lower value 1.01 | S. cerevisiae deletion strains, locus YMR263W, strain SAP30, stronger effect = lower value 1.01 | S. cerevisiae deletion strains, locus YMR307W, strain GAS1, stronger effect = lower value 1.05 | S. cerevisiae deletion strains, locus YNL067W, strain RPL9B, stronger effect = lower value 1.01 | S. cerevisiae deletion strains, locus YNL071W, strain lat1, stronger effect = lower value 1.02 | S. cerevisiae deletion strains, locus YNL128W, strain TEP1, stronger effect = lower value 1.01 | S. cerevisiae deletion strains, locus YNL153C, strain GIM3, stronger effect = lower value 1.01 | S. cerevisiae deletion strains, locus YNL209W, strain ssb2, stronger effect = lower value 1.01 | S. cerevisiae deletion strains, locus YNL233W, strain BNI4, stronger effect = lower value 1.01 | S. cerevisiae deletion strains, locus YNL248C, strain rpa49, stronger effect = lower value 1.01 | S. cerevisiae deletion strains, locus YNL250W, strain rad50, stronger effect = lower value 1.02 | S. cerevisiae deletion strains, locus YNL271C, strain bni1, stronger effect = lower value 1.01 | S. cerevisiae deletion strains, locus YNL298W, strain CLA4, stronger effect = lower value 0.987 | S. cerevisiae deletion strains, locus YNL307C, strain MCK1, stronger effect = lower value 1.02 | S. cerevisiae deletion strains, locus YNL322C, strain KRE1 (second series), stronger effect = lower value 1.01 | S. cerevisiae deletion strains, locus YNL322C, strain KRE1, stronger effect = lower value 1.01 | S. cerevisiae deletion strains, locus YNR049C, strain mso1, stronger effect = lower value 0.978 | S. cerevisiae deletion strains, locus YNR052C, strain pop2, stronger effect = lower value 1.01 | S. cerevisiae deletion strains, locus YOL006C, strain TOP1, stronger effect = lower value 1.02 | S. cerevisiae deletion strains, locus YOL012C, strain htz1 1.54 | S. cerevisiae deletion strains, locus YOL147C, strain pex11, stronger effect = lower value 1.01 | S. cerevisiae deletion strains, locus YOR001W, strain rrp6, stronger effect = lower value 1.01 | S. cerevisiae deletion strains, locus YOR061W, strain CKA2, stronger effect = lower value 1 | S. cerevisiae deletion strains, locus YOR069W, strain VPS5, stronger effect = lower value 1.01 | S. cerevisiae deletion strains, locus YOR070C, strain gyp1, stronger effect = lower value 0.99 | S. cerevisiae deletion strains, locus YOR080W, strain dia2, stronger effect = lower value 0.999 | S. cerevisiae deletion strains, locus YOR083W, strain WHI5, stronger effect = lower value 1.01 | S. cerevisiae deletion strains, locus YOR106W, strain vam3, stronger effect = lower value 1.01 | S. cerevisiae deletion strains, locus YOR136W, strain idh2, stronger effect = lower value 1.02 | S. cerevisiae deletion strains, locus YOR144C, strain elg1, stronger effect = lower value 1.02 | S. cerevisiae deletion strains, locus YOR184W, strain ser1, stronger effect = lower value 1.01 | S. cerevisiae deletion strains, locus YOR265W, strain rbl2, stronger effect = lower value 0.993 | S. cerevisiae deletion strains, locus YOR270C, strain vph1, stronger effect = lower value 1.06 | S. cerevisiae deletion strains, locus YOR290C, strain snf2, stronger effect = lower value 0.99 | S. cerevisiae deletion strains, locus YOR316C, strain cot1, stronger effect = lower value 1.02 | S. cerevisiae deletion strains, locus YPL051W, strain arl3, stronger effect = lower value 1 | S. cerevisiae deletion strains, locus YPL055C, strain LGE1, stronger effect = lower value 1.03 | S. cerevisiae deletion strains, locus YPL078C, strain atp4, stronger effect = lower value 1.02 | S. cerevisiae deletion strains, locus YPL106C, strain sse1, stronger effect = lower value 1.06 | S. cerevisiae deletion strains, locus YPL240C, strain hsp82, stronger effect = lower value 0.973 | S. cerevisiae deletion strains, locus YPL241C, strain CIN2, stronger effect = lower value 0.986 | S. cerevisiae deletion strains, locus YPR119W, strain clb2, stronger effect = lower value 1 | S. cerevisiae deletion strains, locus YPR141C, strain kar3, stronger effect = lower value 1 | S. cerevisiae deletion strains, locus YPR163C, strain tif3, stronger effect = lower value 1.01 | S. cerevisiae deletion strains, locus YPR167C, strain met16, stronger effect = lower value 1.01 | S. cerevisiae deletion strains, strain wtn01, stronger effect = lower value 1 | S. cerevisiae strains, strain wild type, stronger effect = lower value 0.993

Source: PubChem BioAssay AID1159580 (chemical genetic matrix, 2015)
